System: U-2932
Test: growth inhibition by drug alone (1 - RLU/untreated control) (fraction); higher = stronger inhibition
Conditions: 177Lu-lilotomab satetraxetan 0 ug/ml
Method: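 U-2932 ABC-DLBCL cells were pretreated or not for 18 h with 1 ug/ml 177Lu-lilotomab satetraxetan (600 MBq/mg), washed and seeded (3000 cells/well) on 384-well plates pre-printed with the Selleck Cambridge Cancer Compound library. Viability was read by RealTime-Glo luminescence on days 3-6 after seeding. Effect = 1 - RLU/mean RLU of the 48 untreated no-drug control wells per plate; Bliss score = (M-E)/(1-Fa), with E the expected Bliss-additive effect.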

Row | SMILES | growth inhibition by drug alone (10 nM, time (day): 3) | growth inhibition by drug alone (10 nM, time (day): 4) | growth inhibition by drug alone (10 nM, time (day): 5) | growth inhibition by drug alone (10 nM, time (day): 6) | growth inhibition by drug alone (1000 nM, time (day): 3) | growth inhibition by drug alone (1000 nM, time (day): 4) | growth inhibition by drug alone (1000 nM, time (day): 5) | growth inhibition by drug alone (1000 nM, time (day): 6)
1 | COc1cc2nc(N3CCCN(C)CC3)nc(NC3CCN(Cc4ccccc4)CC3)c2cc1OC | 0.128 | 0.0539 | -0.00458 | -0.0956 | 0.00727 | 0.0766 | 0.0688 | 0.0239
2 | COc1cc2nccc(Oc3ccc(NC(=O)C4(C(=O)Nc5ccc(F)cc5)CC4)cc3)c2cc1OC [XL-184 free base (Cabozantinib)] | 0.15 | 0.0841 | -0.102 | -0.0896 | 0.0853 | 0.105 | 0.037 | -0.036
3 | C[C@]1(c2nc3c(C(N)=O)cccc3[nH]2)CCCN1 [ABT-888 (Veliparib)] | -0.0659 | -0.0358 | -0.0424 | 0.0616 | -0.0937 | -0.0475 | -0.078 | -0.068
4 | Nc1cccc2c1C(=O)N(C1CCC(=O)NC1=O)C2=O (stereo not given) [Pomalidomide] | 0.00761 | 0.0144 | -0.0587 | -0.183 | 0.0958 | 0.25 | 0.271 | 0.309
5 | Nc1nc(Cl)nc2c1ncn2[C@@H]1O[C@H](CO)[C@@H](O)[C@@H]1F [Clofarabine] | 0.0673 | 0.0292 | -0.0979 | -0.0594 | 0.929 | 0.958 | 0.972 | 0.979

Source: the supplement of paper PMC6897291
